The nature of assay [1]: antimalarial activity against Dd2 strain (AID 2302;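 active = growth inhibition above 50% at the single 2 µM test dose, taken to imply half-maximal potency below 2 µM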;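 note: 0% = DMSO untreated growth and 100% = chloroquine plus artemisinin killed control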). The conditions noted are these: P. falciparum Dd2 in RBCs, LDH growth readout, 72 h; at 2 µM; stronger effect = higher value.
Assay [2] in a line: HepG2 cytotoxicity, primary screen, cytotoxicity control for P. falciparum antimalarial project, cell-based, ATP luminescence (AID 2303;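 active = inhibition above 50%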;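 note: 0% = DMSO wells and 100% = digitonin-killed cells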). The note with it: HepG2 viability, 24-48 h, at 10 µM, stronger effect = higher value.
Assay [3] addresses L-lactate dehydrogenase (Plasmodium falciparum (isolate CDC / Honduras)) (UniProt Q27743). Description: PfLDH activity inhibition – cell lysate, 3D7 strain, counter-screen for P. falciparum growth inhibition project (AID 2304).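 Note: 0% = vehicle and 100% = reference inhibitor.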 The note with it: P. falciparum 3D7 crude extract, LDH APAD/NBT absorbance; at 2 µM; stronger effect = higher value. For orientation: A counterscreen serves to expose hits that act by an unwanted route or on another target.

A short description of assay [4]: inhibition of 3D7 malaria parasite growth – strain 3D7 (AID 2306).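 Note: 0% = DMSO wells and 100% = chloroquine plus artemisinin control wells.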 The note with it: P. falciparum 3D7 erythrocytic growth, LDH absorbance, 72 h; at 2 µM; stronger effect = higher value.
In assay [5] the target is Calcium-dependent protein kinase 1 (Plasmodium falciparum (isolate 3D7)) (UniProt P62344). Description: PfCDPK1 kinase inhibitors, biochemical, TCAMS library (AID 1159585; cut-off not given, nearly all actives have IC50 up to about 0.98 µM;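 note: inhibitors leave more ATP so luminescence rises with inhibition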). The note with it: recombinant PfCDPK1, Kinase-Glo ATP depletion luminescence. (Kinase-Glo reads ATP consumption through a luciferase reaction.)
For assay [6], the target named is Plasmodium falciparum protein kinase 6 (PK6, PF3D7_1337100) (UniProt Q8IDW1). Description: PfPK6 kinase inhibitors, biochemical, TCAMS library (AID 1159586). The note with it: recombinant PfPK6, Kinase-Glo ATP depletion luminescence.
Assay [7] concerns the target Protein kinase 7 (PK7), Plasmodium falciparum 3D7 (PF3D7_0213400) (UniProt Q7YTF7). Description: inhibition of Plasmodium PK7 catalytic activity – biochemical, TCAMS antimalarial set, Kinase-Glo luminescence (AID 1159587). The note with it: recombinant PfPK7, Kinase-Glo ATP depletion luminescence.
The target of assay [8] is Calcium-dependent protein kinase 4 (Plasmodium falciparum (isolate 3D7)) (UniProt Q8IBS5). Description: PfCDPK4 kinase inhibitors, biochemical, TCAMS library (AID 1159588; cut-off not given, nearly all actives have IC50 up to about 0.91 µM). The note with it: recombinant PfCDPK4, Kinase-Glo ATP depletion luminescence.

A number with no mark means an inactive call. For some of these results: Measured potencies and affinities stand elsewhere. The source made the active and inactive calls. Unless noted, the rule behind the calls is not given here.

Protein kinase 7 (PK7), Plasmodium falciparum 3D7 (PF3D7_0213400), sequence (Q7YTF7 1-343): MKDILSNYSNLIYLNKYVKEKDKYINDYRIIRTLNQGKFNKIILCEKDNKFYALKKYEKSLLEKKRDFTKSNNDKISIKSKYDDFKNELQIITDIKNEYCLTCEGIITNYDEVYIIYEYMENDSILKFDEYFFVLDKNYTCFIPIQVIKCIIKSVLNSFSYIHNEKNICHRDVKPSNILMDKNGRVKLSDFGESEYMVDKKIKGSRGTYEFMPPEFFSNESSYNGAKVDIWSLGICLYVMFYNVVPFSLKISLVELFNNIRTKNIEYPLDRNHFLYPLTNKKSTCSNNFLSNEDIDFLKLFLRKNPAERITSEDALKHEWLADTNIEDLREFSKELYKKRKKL
Calcium-dependent protein kinase 4 (Plasmodium falciparum (isolate 3D7)), sequence (Q8IBS5 whole entry, looked up): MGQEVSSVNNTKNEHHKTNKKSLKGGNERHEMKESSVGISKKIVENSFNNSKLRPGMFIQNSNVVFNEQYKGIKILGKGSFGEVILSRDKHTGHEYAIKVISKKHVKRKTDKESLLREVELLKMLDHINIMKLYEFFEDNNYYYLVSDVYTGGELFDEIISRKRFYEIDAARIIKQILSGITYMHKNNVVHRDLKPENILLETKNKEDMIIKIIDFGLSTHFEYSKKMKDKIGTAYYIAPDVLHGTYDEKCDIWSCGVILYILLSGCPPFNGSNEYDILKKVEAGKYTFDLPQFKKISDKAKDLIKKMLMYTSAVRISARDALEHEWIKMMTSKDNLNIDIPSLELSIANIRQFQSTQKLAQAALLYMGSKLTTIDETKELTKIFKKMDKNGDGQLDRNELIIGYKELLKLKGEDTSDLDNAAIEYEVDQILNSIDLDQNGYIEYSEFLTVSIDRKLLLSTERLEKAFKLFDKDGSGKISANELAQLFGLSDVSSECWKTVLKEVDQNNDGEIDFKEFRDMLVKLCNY
L-lactate dehydrogenase (Plasmodium falciparum (isolate CDC / Honduras)), sequence (Q27743 whole entry, looked up): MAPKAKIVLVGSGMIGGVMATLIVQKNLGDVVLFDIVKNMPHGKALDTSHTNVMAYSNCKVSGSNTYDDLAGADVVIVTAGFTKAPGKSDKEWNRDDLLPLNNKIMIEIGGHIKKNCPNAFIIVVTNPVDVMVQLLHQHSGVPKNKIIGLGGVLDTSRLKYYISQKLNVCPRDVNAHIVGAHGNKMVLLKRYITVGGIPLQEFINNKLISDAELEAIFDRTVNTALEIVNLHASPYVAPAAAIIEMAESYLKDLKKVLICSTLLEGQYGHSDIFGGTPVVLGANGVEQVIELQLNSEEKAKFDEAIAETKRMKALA
Plasmodium falciparum protein kinase 6 (PK6, PF3D7_1337100), sequence (Q8IDW1 1-305): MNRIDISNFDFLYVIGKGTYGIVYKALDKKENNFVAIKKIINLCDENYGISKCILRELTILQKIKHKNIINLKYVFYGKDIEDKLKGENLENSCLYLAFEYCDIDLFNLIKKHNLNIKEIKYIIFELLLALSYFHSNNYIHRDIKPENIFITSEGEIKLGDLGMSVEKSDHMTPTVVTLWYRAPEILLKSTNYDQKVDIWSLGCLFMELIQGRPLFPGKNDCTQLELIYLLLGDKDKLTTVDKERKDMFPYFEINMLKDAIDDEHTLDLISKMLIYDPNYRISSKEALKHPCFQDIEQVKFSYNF
Calcium-dependent protein kinase 1 (Plasmodium falciparum (isolate 3D7)), sequence (P62344 whole entry, looked up): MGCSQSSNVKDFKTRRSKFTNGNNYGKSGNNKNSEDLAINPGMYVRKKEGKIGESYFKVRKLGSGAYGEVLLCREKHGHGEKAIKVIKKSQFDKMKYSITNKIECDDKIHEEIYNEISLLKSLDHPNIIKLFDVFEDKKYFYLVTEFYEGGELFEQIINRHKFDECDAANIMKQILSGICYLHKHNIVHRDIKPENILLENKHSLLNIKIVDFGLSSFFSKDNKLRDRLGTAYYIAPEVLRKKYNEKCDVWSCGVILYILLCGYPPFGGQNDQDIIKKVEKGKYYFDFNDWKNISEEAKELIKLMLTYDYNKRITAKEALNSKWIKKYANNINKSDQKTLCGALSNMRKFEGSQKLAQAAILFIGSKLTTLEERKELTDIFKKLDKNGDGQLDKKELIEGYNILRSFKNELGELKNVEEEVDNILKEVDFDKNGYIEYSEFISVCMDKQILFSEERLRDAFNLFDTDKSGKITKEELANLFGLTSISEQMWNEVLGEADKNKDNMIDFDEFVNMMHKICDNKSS

For `COc1cc(F)c2ncc(Cl)c(CCN3CCC(NCc4ccc5c(n4)NC(=O)CS5)CC3)c2c1`, the values for the growth inhibition in assay [1] and in assay [4] were 41% and 99% (active), respectively. In addition, the inhibition in assay [2] was 18%; in assay [3] it was 3%. Besides, the result in assay [5], in assay [6], in assay [7] and in assay [8] was inactive.
For `CC(=O)Nc1ccc(C(=O)NC2CCN(c3ccnc4cc(Cl)ccc34)C2)cc1` (stereo not given), the growth inhibition in assay [1] is 100% (active); in assay [4], 101% (active). Besides, the inhibition is 1% in assay [2] and -1% in assay [3]. The result in assay [5], in assay [6], in assay [7] and in assay [8] was inactive.
As for `CN(C)c1ccc(-c2ccc(C(=O)NC3CCN(Cc4ccccc4F)CC3)s2)cc1`, the growth inhibition in assay [1] was 19%; in assay [4], 88% (active). Further, the inhibition in assay [2] is 30%; in assay [3] it was -4%. Further, the result in assay [5], in assay [6], in assay [7] and in assay [8] was inactive.
Regarding `COc1ccc(NC(=O)/C=C/c2ccccc2Cl)cc1OCCN1CCN(c2ccncc2)CC1`, the growth inhibition is 52% (active) in assay [1] and 101% (active) in assay [4]. The inhibition in assay [2] is 7%; in assay [3], -2%. For the same compound, the outcome in assay [5], in assay [6], in assay [7] and in assay [8] was inactive.
In the case of `CC(Oc1ccc(Cl)cc1Cl)c1nc(-c2ccc(NC(=O)c3ccco3)cc2)no1` (stereo not given), the growth inhibition in assay [1] was 82% (active); in assay [4] it was 92% (active). Besides, the inhibition is 7% in assay [2] and 0% in assay [3]. The outcome in assay [5], in assay [6], in assay [7] and in assay [8] was inactive.
As to `Cc1cc(N2CCCC2)nc(Nc2ccc(NC(=O)C(C)C)cc2)n1`, the growth inhibition in assay [1] was 36%; in assay [4], 97% (active). In addition, the inhibition in assay [2] was 40%; in assay [3], 2%. The outcome in assay [5], in assay [6], in assay [7] and in assay [8] was inactive.
Consider `CC(C)(C)c1cc(N=NC(=O)c2ccncc2)cc(C(C)(C)C)c1O`, for which the growth inhibition in assay [1] and in assay [4] was 99% (active) throughout. The inhibition in assay [2] is 47%; in assay [3] it was 1%. For the same compound, the result in assay [5], in assay [6], in assay [7] and in assay [8] was inactive.
On to `O=C(CC1NC(=O)c2ccccc21)Nc1ccc(-c2cccc(-c3nc4ccc(C(F)(F)F)cc4[nH]3)c2)cc1` (stereo not given), for which the growth inhibition in assay [1] was 36%; in assay [4], 95% (active). Besides, the inhibition was 69% (active) in assay [2] and -4% in assay [3]. Further, the outcome in assay [5], in assay [6], in assay [7] and in assay [8] was inactive.
Consider `O=C(C=Cc1ccc(Cl)c(Cl)c1)NCCCCCN1CCC(CCNS(=O)(=O)c2ccc(Br)cc2)CC1`, for which the growth inhibition is -1% in assay [1] and 91% (active) in assay [4]. Further, the inhibition was 58% (active) in assay [2] and 5% in assay [3]. In addition, the outcome in assay [5], in assay [6], in assay [7] and in assay [8] was inactive.
As for `CCN(CC)CCN(Cc1ccc(-c2ccc(Cl)cc2)cc1)C(=O)Cn1c(CCc2cccc(F)c2F)nc(=O)c2ccccc21`, the growth inhibition in assay [1] was 75% (active); in assay [4], 101% (active). Also, the inhibition was 45% in assay [2] and -4% in assay [3]. In addition, the result in assay [5], in assay [6], in assay [7] and in assay [8] was inactive.
As for `O=C(/C=C/c1ccc(Cl)c(Cl)c1)NCCCCCN1CCC(NC(=O)c2ccc(F)c(F)c2)CC1`, the growth inhibition in assay [1] was 20%; in assay [4] it was 99% (active). Moreover, the results for the inhibition in assay [2] and in assay [3] were 36% and -3%, respectively. For the same compound, the result in assay [5], in assay [6], in assay [7] and in assay [8] was inactive.
Take `C[C@@H](Oc1cc(-n2cnc3ccc(OCC4CCN(S(C)(=O)=O)CC4)cc32)sc1C(N)=O)c1ccccc1C(F)(F)F`: the growth inhibition is 50% (active) in assay [1] and 84% (active) in assay [4]. Besides, the inhibition in assay [2] was 31%; in assay [3], 5%. Further, the result in assay [5], in assay [6], in assay [7] and in assay [8] was inactive.
Regarding `CC(=O)Nc1ccc2[nH]cc(C3CCN(CC4CCC(NC(=O)/C=C/c5ccccc5Cl)CC4)CC3)c2n1` (stereo not given), the growth inhibition is 79% (active) in assay [1] and 101% (active) in assay [4]. Also, the inhibition in assay [2] was 16%; in assay [3], -1%. The outcome in assay [5], in assay [6], in assay [7] and in assay [8] was inactive.
For the compound `c1ccc(COc2ccc(COc3ccc(Cn4ccnc4)cc3)cc2)cc1`, the values for the growth inhibition in assay [1] and in assay [4] were 45% and 86% (active), respectively. The inhibition was 9% in assay [2] and 0% in assay [3]. Moreover, the result in assay [5], in assay [6], in assay [7] and in assay [8] was inactive.
On to `CCCN1CCN(c2cc(NCC)c3c4c(onc24)-c2ccccc2C3=O)CC1`, for which the growth inhibition in assay [1] is 11%; in assay [4], 96% (active). Besides, the inhibition in assay [2] is 4%; in assay [3] it was 6%. Further, the outcome in assay [5], in assay [6], in assay [7] and in assay [8] was inactive.
In the case of `Cc1cc(N2CCCN(CC3CCCCC3)CC2)nc(Nc2ccc(Br)cc2)n1`, the growth inhibition is 54% (active) in assay [1] and 95% (active) in assay [4]. For the same compound, the inhibition in assay [2] is 24%; in assay [3], -1%. Further, the result in assay [5], in assay [6], in assay [7] and in assay [8] was inactive.
For `COc1cc(NC(=O)/C=C/c2ccccc2OC(F)(F)F)cc(OCCN2CCC(O)(c3ccccc3)CC2)c1`, the growth inhibition in assay [1] was 50% (active); in assay [4], 102% (active). For the same compound, the inhibition in assay [2] was 61% (active); in assay [3] it was 2%. Further, the result in assay [5], in assay [6], in assay [7] and in assay [8] was inactive.
Take `O=C(O)c1cc(OCC(O)COc2ccc(O)c(C(=O)O)c2)ccc1O`: the growth inhibition in assay [1] was 6%; in assay [4] it was 99% (active). Moreover, the inhibition was 9% in assay [2] and 5% in assay [3]. For the same compound, the result in assay [5], in assay [6], in assay [7] and in assay [8] was inactive.
As for `CCCCCC(C)N=C(Nc1ccc(C#N)cc1O)Nc1ccccc1Br` (stereo not given), the values for the growth inhibition in assay [1] and in assay [4] were 95% (active) and 98% (active), respectively. The inhibition in assay [2] is 2%; in assay [3], -3%. For the same compound, the outcome in assay [5], in assay [6], in assay [7] and in assay [8] was inactive.
`CC(C)N1CCN(C(=O)c2ccc(CNCCCN3CCN(c4cccc(Cl)c4Cl)CC3)o2)CC1`: the growth inhibition in assay [1] is 36%; in assay [4] it was 98% (active). Moreover, the inhibition in assay [2] is 41%; in assay [3] it was 1%. Besides, the result in assay [5], in assay [6], in assay [7] and in assay [8] was inactive.

One may read the inhibition as the relative decrease from the control value, in per cent.

The values above are taken from PubChem BioAssay.
